In PubChem BioAssay:
Activity calls are given as the source filed them.

system: Wnt5a (protein binding on small-molecule microarray); test: small molecules binding Wnt5a protein – biophysical, small-molecule microarray, 635/667 nm fluorescence, primary screen (AID 1142); conditions: 635 nm fluorescence, higher = more signal;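 note: fluorescence read at 667 nm with signal to noise per printed feature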

Compound | composite z-score
COC(=O)C(CC#Cc1ccc2c(c1)[C@]1(C(=O)N2)[C@H](c2ccc(OCCO)cc2)N2[C@H](c3ccccc3)[C@H](c3ccccc3)OC(=O)[C@H]2[C@@H]1C(=O)N1CCCCCCC1)C(=O)OC | 1.33
COCCOC(=O)N1C(=O)[C@@]2(c3ccccc31)[C@H](c1ccc(O)cc1)N1[C@H](c3ccccc3)[C@H](c3ccccc3)OC(=O)[C@H]1[C@@H]2C(=O)N1CCCCCCC1 | 1.08
COc1ccc(C(O)C2C=CC3C(=O)N(c4ccccc4)C(=O)C3N2Nc2ccc([N+](=O)[O-])cc2)c2ccccc12 (stereo not given) | 0.328
O=C1c2ccccc2[C@@]2(Cc3ccccc3N(Cc3ccccc3)C2=O)[C@H](c2ccc(CO)cc2)N1Cc1ccccc1Cl | -0.131
O=C1[C@@H]2[C@@H](CC(COc3ccccc3)=C([C@H](O)CCc3ccccc3)[C@@H]2CO)C(=O)N1Cc1ccccc1 | -0.0252
COCCOC(=O)N1C(=O)[C@@]2(c3cc(C#CCC(C(=O)OC)C(=O)OC)ccc31)[C@H](C(N)=O)[C@H]1C(=O)O[C@H](c3ccccc3)[C@H](c3ccccc3)N1[C@@H]2c1ccc(O)cc1 | 0.449
CN(C)CCCNC(=O)[C@@]1(C)c2ccccc2C(=O)N(Cc2ccc(OC(F)(F)F)cc2)[C@H]1c1ccc(CO)cc1 | -0.13
CCCC=C(CCC)[C@@H](NC(=O)OCC(C)C)c1ccc(C(=O)OC)cc1 | -0.0326
COc1ccc(CCNC(=O)[C@@H]2c3ccccc3C(=O)N(Cc3ccccc3OC)[C@H]2c2ccc(CO)cc2)cc1 | 0.321
CCCC#C[Si](O[C@H](CC)c1cn(Cc2ccccc2)nn1)(C(C)C)C(C)C | 0.24
[N-]=[N+]=NCc1ccccc1[C@@H]1OC(c2ccc(OCCCO)cc2)=N[C@]1(Cc1ccccc1N=[N+]=[N-])C(=O)O | 1.04
CN(C)CCCNC(=O)[C@@H]1c2ccccc2C(=O)N(Cc2ccccc2C(F)(F)F)[C@H]1c1ccc(CO)cc1 | 0.0246
C=CCNC(=O)[C@H]1[C@@H]2C(=O)O[C@@H](c3ccccc3)[C@@H](c3ccccc3)N2[C@@H](c2ccc(OCCO)cc2)[C@]12C(=O)Nc1ccccc12 | -0.159
O=C1O[C@@H](c2ccccc2)[C@@H](c2ccccc2)N2[C@@H](c3ccccc3OCCO)[C@]3(C(=O)Nc4ccc(C#CCCO)cc43)[C@@H](C(=O)NC[C@H](O)c3ccccc3)[C@H]12 | 0.381
C[C@]1(C(=O)O)c2ccccc2C(=O)N(Cc2cc(F)cc(C(F)(F)F)c2)[C@H]1c1ccc(CO)cc1 | -0.0056

system: not listed separately; test: ATP-based viability of Huh7 replicon cells – cell-based, CellTiter-Glo luminescence, basal, 48 h, cytotoxicity control for HCV replication inhibitor project, primary screen (AID 1143); conditions: higher = more signal, called active from +8 up or from −8 down;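 note: Huh7 hepatoma cells carrying a hepatitis C replication reporter with no stimulus; test concentration not given here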

Compound | z-score
[N-]=[N+]=Nc1ccccc1C[C@@]1(C(=O)NCC(O)CO)N=C(c2ccc(OCCCO)cc2)O[C@@H]1c1ccccc1 (stereo not given in full) | -3.5 (inactive)
C=C(CCCC)/C(=C/C[C@H](OC(=O)c1ccncc1)c1cccc(OCCO)c1)c1cnc2ccccc2c1 | -1.58 (inactive)
COCCOC(=O)N1C(=O)[C@@]2(c3cc(C#Cc4ccc(OC)cc4)ccc31)[C@H](c1ccc(OCCO)cc1)N1[C@H](c3ccccc3)[C@H](c3ccccc3)OC(=O)[C@H]1[C@@H]2C(=O)NC[C@H](O)c1ccccc1 | -1.07 (inactive)
CCOC(=O)C1=CC[C@@H](c2ccc(OC)cc2)N(S(=O)(=O)c2ccc(C)cc2)[C@H]1c1ccc(C)cc1 | -2.4 (inactive)
COCCOC(=O)N1C(=O)[C@@]2(c3cc(C#CCCO)ccc31)[C@H](c1ccc(OCCO)cc1)N1[C@H](c3ccccc3)[C@H](c3ccccc3)OC(=O)[C@H]1[C@@H]2C(=O)N1CCCCCCC1 | -1.31 (inactive)
COC(=O)[C@@]1(Cc2ccc(F)cc2)[C@H]2c3cc(C(=O)N4CCCC4)n(Cc4cc(F)cc5c4OCOC5)c3C[C@H]2CN1C(=O)c1ccccc1 | -3.39 (inactive)
C=C(CCCC)/C(=C/C[C@H](OC(=O)c1ccncc1)c1ccc(OCCO)cc1)c1cnc2ccccc2c1 | -1.17 (inactive)
C=CCOC(=O)[C@@H]1[C@H]2C(=O)O[C@H](c3ccccc3)[C@H](c3ccccc3)N2[C@H](c2ccc(OCCOC(=O)[C@H]3C[C@H]4C(=O)N5CCC[C@H]5C(=O)N4[C@H]3c3cccc(OCCO)c3)cc2)[C@@]12C(=O)Nc1ccc(I)cc12 | 0.0351 (inactive)
COc1ccc([Si](C)(C)[C@H]2[C@H](CC(=O)N3Cc4ccccc4C[C@H]3CO)O[C@@]3(C(=O)N(C)c4c(Br)cc(C)cc43)[C@@H]2C)cc1 | -7.74 (inactive)
CCCC[C@H]1OB(O)C[C@H]2C1=C(COc1ccccc1)C[C@H]1C(=O)C=CC(=O)[C@H]12 | -0.578 (inactive)
COCCOC(=O)N1C(=O)[C@@]2(c3cc(C#CCC(C(=O)OC)C(=O)OC)ccc31)[C@H](C(=O)Nc1nc3ccccc3s1)[C@H]1C(=O)O[C@H](c3ccccc3)[C@H](c3ccccc3)N1[C@@H]2c1ccc(O)cc1 | -0.869 (inactive)
COC(=O)[C@@]1(Cc2ccc(OC)cc2)[C@H]2c3cc(C(=O)N4CCCC4)n(Cc4ccc(Cl)c(C(F)(F)F)c4)c3C[C@H]2CN1C(=O)c1ccccc1 | -3.32 (inactive)
Cc1ccc(F)cc1S(=O)(=O)N[C@H]1CCN(Cc2ccc(OC(C)C)cc2)C1 | -3.11 (inactive)
COCCOC(=O)N1C(=O)[C@@]2(c3cc(C#CCNC(N)=O)ccc31)[C@H](C(=O)Nc1nc3ccccc3s1)[C@H]1C(=O)O[C@H](c3ccccc3)[C@H](c3ccccc3)N1[C@@H]2c1ccccc1OCCO | -2.11 (inactive)
CCCCC(O)C1C=CC2C(=O)N(c3ccccc3)C(=O)C2N1Nc1ccc([N+](=O)[O-])cc1 (stereo not given) | -3.32 (inactive)
CCCN1C(=O)[C@@]2(c3ccc([N+](=O)[O-])cc3)CC(=O)N(CC34CC5CC(CC(C5)C3)C4)[C@@H]2c2ccc(CO)cc21 | -0.0818 (inactive)
O=C1C=C(c2ccccc2)C(=O)C2=C1CC([C@H]1Oc3ccccc3S(=O)(=O)N3CCC[C@@H]13)=CC2 | -6.3 (inactive)
O=C1[C@H]2C=C(I)[C@H](C[C@@H]2OCCCCCCO)[C@@]12CO2 | 0.567 (inactive)

Compound | z-score
N#Cc1ccc(-c2cccc(=O)o2)cc1 | 0.454 (inactive)
N#Cc1ccc(NN2C(C(O)C3CC=CCC3)C=CC3C(=O)N(c4ccccc4)C(=O)C32)cc1 (stereo not given) | 0.595 (inactive)
COC(=O)C(CC#Cc1ccc2c(c1)[C@]1(C(=O)N2)[C@H](c2ccc(OCCO)cc2)N2[C@H](c3ccccc3)[C@H](c3ccccc3)OC(=O)[C@H]2[C@@H]1C(=O)N1CCCCCCC1)C(=O)OC | -1.99 (inactive)
COCCOC(=O)N1C(=O)[C@@]2(c3ccccc31)[C@H](c1ccc(O)cc1)N1[C@H](c3ccccc3)[C@H](c3ccccc3)OC(=O)[C@H]1[C@@H]2C(=O)N1CCCCCCC1 | -2.61 (inactive)
COc1ccc(C(O)C2C=CC3C(=O)N(c4ccccc4)C(=O)C3N2Nc2ccc([N+](=O)[O-])cc2)c2ccccc12 (stereo not given) | -0.8 (inactive)
O=C1c2ccccc2[C@@]2(Cc3ccccc3N(Cc3ccccc3)C2=O)[C@H](c2ccc(CO)cc2)N1Cc1ccccc1Cl | -1.35 (inactive)
O=C1[C@@H]2[C@@H](CC(COc3ccccc3)=C([C@H](O)CCc3ccccc3)[C@@H]2CO)C(=O)N1Cc1ccccc1 | -2.37 (inactive)
COCCOC(=O)N1C(=O)[C@@]2(c3cc(C#CCC(C(=O)OC)C(=O)OC)ccc31)[C@H](C(N)=O)[C@H]1C(=O)O[C@H](c3ccccc3)[C@H](c3ccccc3)N1[C@@H]2c1ccc(O)cc1 | -5.41 (inactive)
CN(C)CCCNC(=O)[C@@]1(C)c2ccccc2C(=O)N(Cc2ccc(OC(F)(F)F)cc2)[C@H]1c1ccc(CO)cc1 | -2.14 (inactive)
CCCC=C(CCC)[C@@H](NC(=O)OCC(C)C)c1ccc(C(=O)OC)cc1 | -1.07 (inactive)
COc1ccc(CCNC(=O)[C@@H]2c3ccccc3C(=O)N(Cc3ccccc3OC)[C@H]2c2ccc(CO)cc2)cc1 | -0.449 (inactive)
CCCC#C[Si](O[C@H](CC)c1cn(Cc2ccccc2)nn1)(C(C)C)C(C)C | -1.01 (inactive)
[N-]=[N+]=NCc1ccccc1[C@@H]1OC(c2ccc(OCCCO)cc2)=N[C@]1(Cc1ccccc1N=[N+]=[N-])C(=O)O | -2.25 (inactive)
CN(C)CCCNC(=O)[C@@H]1c2ccccc2C(=O)N(Cc2ccccc2C(F)(F)F)[C@H]1c1ccc(CO)cc1 | -0.574 (inactive)
C=CCNC(=O)[C@H]1[C@@H]2C(=O)O[C@@H](c3ccccc3)[C@@H](c3ccccc3)N2[C@@H](c2ccc(OCCO)cc2)[C@]12C(=O)Nc1ccccc12 | -1.62 (inactive)
O=C1O[C@@H](c2ccccc2)[C@@H](c2ccccc2)N2[C@@H](c3ccccc3OCCO)[C@]3(C(=O)Nc4ccc(C#CCCO)cc43)[C@@H](C(=O)NC[C@H](O)c3ccccc3)[C@H]12 | -0.908 (inactive)
C[C@]1(C(=O)O)c2ccccc2C(=O)N(Cc2cc(F)cc(C(F)(F)F)c2)[C@H]1c1ccc(CO)cc1 | -2.56 (inactive)
